PME-1 primary = PME-1 inhibitors via competitive probe labeling, primary screen, biochemical, fluorescence polarization, FP-Rh probe, HTS; Protein phosphatase methylesterase 1 (Homo sapiens), Q9Y570; recombinant PME-1; inhibition, % at 5.9 µM; actives 0.53% (n = 320,000);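 active = inhibition above the campaign mean of all compounds plus 3 SD, cut at about 26% in these data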;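 also: competitive labeling of PME-1 active site by serine hydrolase directed probe; inhibitors block probe labeling so polarization falls and inhibition rises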
Target sequence (Q9Y570 whole entry, looked up): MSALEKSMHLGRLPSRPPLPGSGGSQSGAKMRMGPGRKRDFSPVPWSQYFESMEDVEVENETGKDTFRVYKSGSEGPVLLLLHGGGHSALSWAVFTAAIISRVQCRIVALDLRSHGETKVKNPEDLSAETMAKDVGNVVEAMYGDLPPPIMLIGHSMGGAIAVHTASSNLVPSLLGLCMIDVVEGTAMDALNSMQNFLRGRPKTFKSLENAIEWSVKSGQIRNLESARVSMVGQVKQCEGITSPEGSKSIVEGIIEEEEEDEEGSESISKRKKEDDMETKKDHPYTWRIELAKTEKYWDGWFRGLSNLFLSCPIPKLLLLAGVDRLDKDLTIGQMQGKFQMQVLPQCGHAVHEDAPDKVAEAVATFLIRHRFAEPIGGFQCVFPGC
LYPLA2 inh = LYPLA2 inhibitors, primary screen, counter-screen for PME1 inhibitor project, biochemical, fluorescence polarization, FP-Rh probe ABPP; Acyl-protein thioesterase 2 (Homo sapiens), O95372; recombinant LYPLA2; inhibition, % at 5.9 µM; actives 0.38% (n = 320,000); AID 2177, 2009;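 active = inhibition above the screen-wide mean plus 3 SD, limit set per campaign, cut at about 26% in these data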
Target sequence (O95372 whole entry, looked up): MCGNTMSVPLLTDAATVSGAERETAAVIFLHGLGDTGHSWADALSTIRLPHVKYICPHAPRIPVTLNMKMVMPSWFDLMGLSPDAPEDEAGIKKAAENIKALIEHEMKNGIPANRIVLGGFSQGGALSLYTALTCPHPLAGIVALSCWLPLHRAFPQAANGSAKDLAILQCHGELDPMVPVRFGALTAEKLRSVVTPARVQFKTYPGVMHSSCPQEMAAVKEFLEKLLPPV
PP1 inh = PP1-alpha phosphatase inhibitors, primary screen, counter-screen for PP5 inhibitor project, biochemical, fluorescence, OMFP substrate, single point; inhibition, % at 6.7 µM; purified PP1alpha; Serine/threonine-protein phosphatase PP1-alpha catalytic subunit (Homo sapiens), P62136; actives 0.9% (n = 320,000);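 active = inhibition above the mean inhibition of all tested compounds plus 3 SD, computed separately for each screening campaign, cut at about 15% in these data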
Fam108B counter = mouse Fam108B serine hydrolase inhibitors, primary screen, counter-screen for RBBP9 inhibitor project, biochemical, fluorescence polarization. recombinant Fam108B, FP-Rh probe fluorescence polarization. inhibition, % at 9.51 µM. actives 0.33% (n = 300,000);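 active = inhibition above the screen mean inhibition plus 3 SD, computed separately per campaign, cut at about 18% in these data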;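 also: inhibitors lower polarization as less probe binds the enzyme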
LYPLA1 counter = LYPLA1 inhibitors, primary screen, counter-screen for PME1 inhibitor project, biochemical, fluorescence polarization, FP-Rh probe ABPP; recombinant LYPLA1; actives 0.16% (n = 320,000); inhibition, % at 5.9 µM;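 active = inhibition above the mean of all tested compounds plus 3 SD, set per campaign, cut at about 14% in these data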;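 also: inhibitors block serine hydrolase probe labeling of LYPLA1 so polarization falls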
PP5 primary = PP5 phosphatase inhibitors, primary screen, biochemical, fluorescence | actives 0.18% (n = 320,000) | Serine/threonine-protein phosphatase 5 (Homo sapiens), P53041 | purified PP5c, OMFP substrate fluorescence | inhibition, % at 6.7 µM;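 active = inhibition above the campaign's mean inhibition across all tested compounds plus 3 SD, cut at about 9.5% in these data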
Numbers stand for hits; . = inactive; / = no result shown. Shown are actives, neighbours in structure and some others; about 1.8% of the full set was active somewhere.

SMILES	PME-1 primary	LYPLA2 inh	PP1 inh	Fam108B counter	LYPLA1 counter	PP5 primary
COc1cc(/C=N/NC(=O)C(Cc2c[nH]c3ccccc23)NC(=O)OCC(C)C)cc([N+](=O)[O-])c1O (stereo unspecified)	.	.	.	.	.	.
CCc1cc(=O)[nH]c(SCC(=O)NCc2ccc3c(c2)OCO3)n1	.	.	.	.	.	.
O=C(c1ccoc1)N1CCCC(N2CCN(c3cccc(C(F)(F)F)c3)CC2)C1 (stereo unspecified)	.	.	.	.	.	.
O=c1oc2ccccc2cc1-c1nc2ccccc2o1	.	.	.	.	.	.
CCOC(=O)c1c2c(n(C)c1COC)C(=O)C(=O)c1ccc(Br)cc1-2	.	.	.	29	.	.
CCOC(=O)N1CC=C2C(C#N)=C(N)C(C#N)(C#N)[C@H](c3cccs3)C2C1 (stereo partly specified)	31	.	.	.	.	.
Cc1ccc(OCCCN2C(=O)C(=O)c3cc(C)ccc32)cc1	.	.	17	.	.	.
COc1ccc(C(=O)NC(=S)NCc2ccco2)cc1	.	.	.	.	.	.
C=CCn1c(C)cc(C(=O)CSc2nnc(NCc3ccccc3)s2)c1C	.	.	.	.	.	12
CCOc1ccccc1N1CCN(C(=O)c2cc(S(=O)(=O)N(C)C)ccc2N2CCCC2)CC1	.	.	.	/	.	.
COc1ccc(Nc2nc(N)c(C(=O)c3ccc(OC)cc3)s2)cc1	.	.	.	.	.	.
COC(=O)N1C(=O)[C@](c2ccc(OC)cc2)(C(C)C)N1C(=O)OC	49	.	.	.	.	.
COc1cc2ccccc2cc1C(=O)Nc1ccc(Cc2ccncc2)cc1	.	.	16	.	.	.
Cc1ccccc1C(=O)NCC(=O)OC1CCCCC1=O (stereo unspecified)	.	.	.	.	.	.
COc1ccc(NC(=O)COC(=O)CC2CCCC2)cc1Cl	.	.	.	.	.	.
O=C(COc1ccc(F)cc1)Nc1cc(S(=O)(=O)N2CCCCC2)ccc1N1CCCCC1	.	.	15.8	.	.	.
CCOc1ccc(/C(O)=C2/C(=O)C(=O)N(CCN(CC)CC)C2c2ccco2)cc1 (stereo unspecified)	.	.	.	.	.	.
COc1ccc(CCNC(=O)CCOc2ccc(C)cc2)cc1OC	.	.	.	.	.	.
CCOC(=O)Cc1csc(NC(=O)c2sc3nc4ccc(C)cc4cc3c2N)n1	58.0	.	.	.	.	.
CCc1ccc(N2C(=O)Cc3c2nc(N)c(C#N)c3N)cc1	.	.	.	.	.	.
CC(=O)c1cccc(OCc2cc(C(=O)NCCC3=CCCCC3)no2)c1	.	.	.	.	.	.
COc1cccc(-c2nc(NC(C)C)c3ccccc3n2)c1O	26.1	.	.	.	.	.
COc1ccc(S(=O)(=O)N2CCCCCC2)cc1C(=O)Nc1cc(C)ccn1	.	.	.	/	.	.
Cc1cc(N/N=C/c2ccc(N(C)C)cc2)nc(NCc2ccccc2)n1	.	.	16	.	.	.
N#Cc1c(N(CCO)CCO)nc(N)c2c(N)nc3c(c12)CC(=O)N3CC1CCCO1 (stereo unspecified)	.	.	.	.	.	.
SMILES	PME-1 primary	LYPLA2 inh	PP1 inh	Fam108B counter	LYPLA1 counter	PP5 primary
CC(C)c1ccc2[nH]c(O)c(N=NC(=O)c3ccc(CSc4nncn4C)cc3)c2c1	30	.	.	.	.	.
COc1cccc(-c2nc3ccc(C(=O)N4CCCC(O)C4)cc3o2)c1 (stereo unspecified)	.	.	.	.	.	.
Cc1ccccc1OCC(=O)N/N=C/c1ccco1	.	.	.	.	.	.
COc1ccc(OCC(=O)N/N=C/C(C)=C/c2ccco2)c(Br)c1	.	.	17	.	.	.
[O-][n+]1onc2c1CCC(=N/O)/C2=N\Nc1ccccc1	.	.	.	.	.	.
COCCN1C(=O)C(=O)/C(=C(/O)c2ccc(S(=O)(=O)N3CCCCC3)cc2)C1c1ccc(OC)cc1 (stereo unspecified)	.	.	.	.	.	.
CN(C(=O)Cc1c(C(=O)O)n(C)c2ccccc12)c1cccc(C(F)(F)F)c1	.	.	.	.	.	.
Cc1[nH][nH]c(=O)c1C(c1c(C)[nH][nH]c1=O)c1cn(Cc2cccc3ccccc23)c2ccccc12	.	.	16	.	.	.
O=C(Nc1ccc([N+](=O)[O-])cc1)Nc1ccc2[nH]c(=O)[nH]c2c1	29.6	.	.	.	.	.
Cc1[nH]c2ccccc2c1CCNC(=O)c1ccc2c(c1[N+](=O)[O-])C(=O)c1ccccc1C2=O	30	.	.	.	.	.
Cc1ccc(S(=O)(=O)N2CCOC2CNC(=O)C(=O)NCCCN2CCOCC2)cc1 (stereo unspecified)	.	.	.	.	.	.
CN(C)C(=O)c1ccc(-c2nnc(NCc3ccccc3)c3ccccc23)cc1	37	.	.	.	.	.
CCc1cccc2c(C(=O)COC(=O)c3ccc([N+](=O)[O-])s3)c[nH]c12	29	.	.	.	.	.
CCOc1cccc(C(=O)N2CCCCC2c2cccnc2)c1 (stereo unspecified)	.	.	16	.	.	.
O=C(Nc1ccccc1)Nc1cccc(NC(=O)Nc2ccccc2)c1F	.	.	16	.	.	.
CC(C)(C)OC(=O)NCCC(=O)N/N=C/c1cccc2nccnc12	.	.	.	.	.	.
COc1cccc(CNC(=O)CCC2CCCN(C(=O)c3cccnc3SC)C2)c1 (stereo unspecified)	.	.	.	.	.	.
CCN(CC)C(=O)c1ccc(-c2nnc(Nc3ccc(C(=O)N(C)C)cc3)c3ccccc23)cc1	.	.	.	.	.	.
C#CCOCCOCCOCCNc1nc(N2CCN(C(=O)C([C@@H](C)CC)n3cc(C(N)COC(=O)C(F)(F)F)nn3)CC2)nc(N2CCN(C(=O)[C@H](CCCCN)n3cc(C(N)[C@H](C)CC)nn3)CC2)n1 (stereo partly specified)	.	.	17.3	.	.	.
Cc1cc(C)n(CC(=O)N2CCCC(N3CCN(c4cccc(C(F)(F)F)c4)CC3)C2)n1 (stereo unspecified)	.	.	.	.	.	.
COc1ccc(Cl)cc1C(Nc1cccnc1)c1ccc2cccnc2c1O (stereo unspecified)	.	.	17	.	.	.
Cc1ccc(OCCn2cnc3cc([N+](=O)[O-])ccc3c2=O)cc1	.	.	.	.	.	.

Screening data (PubChem)
